VP16 counter: VP16 counterscreen qHTS for inhibitors of ROR gamma transcriptional activity | Potency, µM (highest dose often 53.6 µM), usual class: inhibitors | AID 2546, 2010 | 310,000 tested, 3.5% active | Drosophila S2 Gal4-VP16 UAS-luciferase, luminescence, 20 h;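 note: Gal4-VP16 expression switched on by copper sulfate through the metallothionein promoter; nearly all actives have a fitted effect of over 50% in size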
RORgamma inh: qHTS for inhibitors of ROR gamma transcriptional activity; Drosophila S2 Gal4-RORgamma UAS-luciferase reporter, 20 h; 310,000 tested, 5.4% active; Potency, µM (top dose mostly 53.6 µM), actives largely listed as inhibitors; note: nearly all actives have a fitted effect of over 60% in size
Target sequence (P51450 whole entry, looked up, the tested form may be a part): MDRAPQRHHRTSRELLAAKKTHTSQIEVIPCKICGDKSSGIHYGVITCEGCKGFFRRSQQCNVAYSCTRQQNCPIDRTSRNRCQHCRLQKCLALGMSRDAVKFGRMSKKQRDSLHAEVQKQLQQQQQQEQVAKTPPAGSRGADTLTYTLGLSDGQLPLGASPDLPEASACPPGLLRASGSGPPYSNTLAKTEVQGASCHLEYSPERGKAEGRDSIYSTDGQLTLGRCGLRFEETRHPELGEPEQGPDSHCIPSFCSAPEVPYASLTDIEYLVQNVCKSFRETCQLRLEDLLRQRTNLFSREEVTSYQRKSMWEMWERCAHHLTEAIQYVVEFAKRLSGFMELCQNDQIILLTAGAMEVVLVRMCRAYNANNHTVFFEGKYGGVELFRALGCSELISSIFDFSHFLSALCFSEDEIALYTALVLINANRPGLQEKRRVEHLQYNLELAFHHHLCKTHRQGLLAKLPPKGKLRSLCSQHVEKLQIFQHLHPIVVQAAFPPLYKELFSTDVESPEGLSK
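Stable Schneider cell line, Gal4 DNA-binding domain fused to ROR gamma, UAS-luciferase. Cmpd 1 hr RT → CuSO4 700 uM final → 20 hr RT → luciferase reagent 10 min → luminescence.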
SW480 rerep: A quantitative high throughput screen for small molecules that induce DNA re-replication in SW480 colon adenocarcinoma cells; SW480 DNA re-replication, Hoechst DNA content imaging, 48 h; Potency, µM (titrated, usually from 46.1 µM), actives largely listed as activators; 340,000 tested, 1.8% active; note: nearly all actives have a fitted effect of over 55% in size
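Quantitative HTS format with DMSO vehicle controls; 48 hr drug incubation at 37 C, then 40 min Hoechst staining and scanning imager measurement at 405 nm excitation.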
MCF10A rerep: A quantitative high throughput screen for small molecules that induce DNA re-replication in MCF 10a normal breast cells; MCF 10A DNA re-replication, Hoechst nuclear intensity, 48 h; Potency, µM (series often up to 46.1 µM), hits mostly activators; 350,000 tested, 2.9% active; note: nearly all actives have a fitted effect of over 50% in size
KB-V1 MDR tox: qHTS assay for MDR1-selective chemotherapeutics: Primary screen using the drug-selected MDR subline cells KB-V1 | Potency, µM (series often up to 46.1 µM), usual class: cytotoxic | KB-V1 MDR cells viability, CellTiter-Glo, 72 h | 400,000 tested, 3.4% active; note: nearly all actives have a fitted effect of over 60% in size
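Drug-selected KB-V1 cells, grown in DMEM lacking phenol red with 10% FBS, receive compound titrations; after three days at 37 degrees C, surviving cell ATP is quantified by CellTiter-Glo luminescence and responses normalized and curve-fitted.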
KB-3-1 tox: qHTS assay for MDR1-selective chemotherapeutics: Primary screen using the parental adenocarcinoma cell KB-3-1. KB-3-1 viability, CellTiter-Glo ATP luminescence, 72 h. Potency, µM (series often up to 46.1 µM), actives largely listed as cytotoxic. 400,000 tested, 1.4% active; note: nearly all actives have a fitted effect of over 60% in size
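Using CellTiter-Glo luminescence, growth of non-resistant KB-3-1 adenocarcinoma cells is assessed 72 h after pin-tool compound addition at 37 °C. Normalized responses across the concentration series yield fitted curves.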
Hits are given with their value; i = inactive; ? = inconclusive; nt = no result given; [ ] = remark or other dose. In the library only some 10% were active in any assay of this set; here they are far more common. Calls come from the whole dose curve; as a rule, active = well fitted curve in the direction sought with a large enough effect; inconclusive = small, poorly fitted or top-dose-only effect, or another doubt; inactive = no such curve, though single readings can be large; an effect the other way counts as inactive or inconclusive.

SMILES	VP16 counter	RORgamma inh	SW480 rerep	MCF10A rerep	KB-V1 MDR tox	KB-3-1 tox
C=C(C)Cn1c(=S)[nH]c2ccccc2c1=O	11.2µM	3.98µM	i	i	i	i
COc1ccc(CNC[C@H]2O[C@@H](n3ccc(=O)[nH]c3=O)[C@H](O)[C@@H]2O)cc1	nt	nt	nt	nt	i	i
CCOC(=O)CC1(CCc2ccccc2)Oc2ccccc2O1	nt	nt	nt	nt	i	i
CC(=O)/C(N=Nc1cc(C)ccc1O)=C(\C)O	i	3.16µM	i	?	i	i
COc1cc(C(=O)Nc2ccc3oc(-c4cccnc4)nc3c2)cc(OC)c1OC	i	i	i	?	15µM	i
CCC(C)NS(=O)(=O)c1ccc(NC(=O)C(Sc2ccccc2)c2ccccc2)cc1 (stereo not given)	i	i	?	?	16µM	?
Cn1cccc1C(=O)N1CCC2(CCCN(C(c3ccccc3)c3ccccc3)C2)CC1	i	i	nt	nt	nt	nt
CCOC(=O)c1c(NC(=O)c2cccs2)sc(CC)c1-c1cccs1	i	i	i	?	18µM	i
Cc1ccc(C23CC4CC(CC(NC(=O)NCCN(C)C)(C4)C2)C3)cc1	i	?	?	?	i	i
COc1cc(-c2cc(=O)c3c(C)cc(O)cc3o2)cc(OC)c1OC	nt	nt	i	i	2.59µM	?
Cc1cccc(C)c1NC(=O)C1(C)CSCC(=O)N1CCc1c[nH]c2ccccc12 (stereo not given)	nt	nt	nt	nt	i	i
O=[N+]([O-])c1ccc(CCO)cc1	i	i	nt	nt	nt	nt
COc1cccc(Cn2c(=O)c(-c3cccs3)nc3cnc(N4CCN(C)CC4)nc32)c1	i	i	nt	nt	nt	nt
Cc1ccc(S(=O)(=O)NC(=O)C2(C)CCN2C(=O)CC2CCCC2)cc1 (stereo not given)	nt	nt	nt	nt	i	i
COc1cccc(-c2nc(NCc3cccs3)c3ccccc3n2)c1	i	i	nt	nt	nt	nt
O=c1c2cc(N3CCOCC3)ccc2[nH]c(=S)n1Cc1cccc(Cl)c1	5.62µM	3.55µM	i	?	?	i
O=C(N/N=C/c1cc2cc3c(cc2nc1Cl)OCCO3)c1ccccc1O	?	?	?	i	?	i
COC(=O)C(C)Sc1ccc2nnc(-c3ccc(F)cc3)n2n1 (stereo not given)	i	i	i	i	i	i
CN(O)/C=N/C(=S)Nc1ccc(Cl)cc1Cl	i	18µM	i	i	i	i
O=C(CN1CCC(C(=O)c2ccc(Cl)cc2)CC1)NC1CCCC1	i	i	?	i	?	i
COC(=O)c1ccc(/C=C/c2c(-c3ccsc3)sc3ccccc23)cc1	i	i	4.11µM	16.4µM	i	?
C[C@H](Cc1nc2c(cnn2-c2ccccc2Cl)c(=O)[nH]1)C(F)(F)F	i	i	nt	nt	nt	nt
COc1ccccc1NC(=O)Cn1nc(C(F)(F)F)c2c1CCCC2	i	i	i	i	20.6µM	i
Cc1c(O)c(O)cc2c1oc1c3ccccc3oc(=O)c21	?	7.1µM	nt	nt	nt	nt
CC(Sc1ccc(Cl)cc1)C(=O)NNC(=O)c1ccco1 (stereo not given)	nt	nt	i	i	i	i
SMILES	VP16 counter	RORgamma inh	SW480 rerep	MCF10A rerep	KB-V1 MDR tox	KB-3-1 tox
Oc1ccc(Cc2ccccc2)c2cccnc12	nt	nt	?	?	i	23µM
O=c1[nH]c(=O)n(C2CC(O)C(CO)O2)cc1F (stereo not given)	i	i	nt	nt	nt	nt
O=C(NCC1CCCO1)C1CCN(C2CCN(CCCC3CCCC3)CC2)CC1 (stereo not given)	i	i	?	16.4µM	i	i
O=C(Nc1ccc(OC(F)F)c(Cl)c1)C(c1ccccc1)c1ccccc1	?	?	i	2.3µM	?	?
CCN(CC)CCn1c(NC(=O)c2ccc(C(F)(F)F)cc2)nc2ccccc21	0.355µM	0.224µM	i	20.6µM	i	i
Cc1ccccc1CSCCC(=O)NCCc1ccccc1	i	i	i	i	i	i
O=C(/C=C/c1ccc(F)cc1)N1CCN(c2ccccn2)CC1	i	i	i	i	i	i
CCN(CC)C(=O)c1[nH]cnc1C(=O)Nc1ccc(OC)cc1	i	?	1.84µM	i	i	?
COc1ccc(/C=C2\CN(Cc3ccccc3)C/C(=C\c3ccc(OC)c(O)c3)C2=O)cc1O	?	15.8µM	3.66µM	?	i	5.17µM
O=C(CSc1n[nH]c(-c2ccccc2)n1)NCCc1ccccc1	nt	nt	nt	nt	i	i
CC(=O)N/N=c1\sc2ccccc2n1C	i	i	i	i	i	i
CCc1ccccc1NC(=O)CN(Cc1ccccc1)S(=O)(=O)c1ccc(Br)cc1	nt	nt	nt	nt	i	i
CC(=O)c1cccc(-n2c(=O)c3c4c(sc3n(CC(=O)c3ccc(Cl)cc3)c2=O)CN(C(C)=O)CC4)c1	nt	nt	nt	nt	?	i
O=C(c1csc2c1CCCC2)N1CCN(c2ccc(F)cc2)CC1	i	i	i	?	i	i
COc1cc(OC)cc(C(=O)NNC(=S)NC2CC2)c1	i	i	i	i	i	i
O=C(COc1ccccc1Cl)NC(=S)N1CCc2ccccc21	1.1µM	0.71µM	?	i	i	i
FC(F)(F)c1nc(-c2ccncc2)ncc1-c1nnnn1-c1ccccc1	i	i	i	i	21µM	i
CCN1C(=O)[C@H]2[C@@H](c3ccc(-c4ccc(Cl)c(Cl)c4)cc3)N3CCCC[C@@]3(C(=O)OC)[C@H]2C1=O	nt	nt	i	i	?	?
COc1cc2nc(C3CCC3)nc(N3CCN(c4ccccc4OC)CC3)c2cc1OC	i	i	?	?	7.31µM	i
O=[N+]([O-])c1ccccc1/C=C/C=N/Nc1nc(N2CCCCC2)nc(N2CCCCC2)n1	i	11µM	i	i	i	i
CS(=O)(=O)c1nc(-c2ccco2)cc(C(F)(F)F)n1	2.82µM	2.51µM	nt	nt	nt	nt
CCOC(=O)c1c(CN2CCOCC2)n(-c2ccccc2)c2cc(Br)c(OC)cc12	i	i	?	23.1µM	18.4µM	?
COc1ccc(/C=C\C(=O)NCC(=O)N/N=C/c2cccc(OC)c2O)cc1	7.9µM	1.6µM	?	i	i	i
COc1ccccc1N(CC(O)COc1ccccc1)S(=O)(=O)c1ccccc1 (stereo not given)	i	i	?	i	13µM	i
COc1ccccc1N(CC(=O)Nc1ccccc1C)S(C)(=O)=O	i	i	i	i	i	i
CCn1c(C)c(C2=CCN(S(=O)(=O)c3ccc(C)cc3)CC2)c2ccccc21	i	i	i	?	16µM	?

High-throughput results: PubChem BioAssay, National Center for Advancing Translational Sciences (NCATS)
